Screen size: about 340,000 compounds; about 2,300 (0.68%) were called active. This is one part of a sample in which actives are shown more often than they occur. Cut-off read from the data, not from the text of the source: active = growth rescue above about 28% (passing the limit was not always enough); inconclusive = no clear call, values can overlap the other calls.
experiment: rescue of yeast from PfHsp40 toxicity, primary screen, S. cerevisiae, ATP luminescence (AID 504582);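 note: yeast W303a lacking pdr1 and pdr3 grown in galactose medium; growth measured after three days at 30 °C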; settings: S. cerevisiae expressing PfHsp40, growth rescue, at 12.5 µM, hits give high values

SMILES	growth rescue
CCC(C(=O)OC)n1cnc2scc(-c3ccc(C)cc3)c2c1=O (stereo not drawn)	49.2% (active)
CC/C(=N\NC(=O)c1ccccc1O)c1c(O)n(Cc2ccccc2)c(=O)[nH]c1=O	44.8% (active)
Cc1nn(C)cc1C(=O)Nc1ccccc1Br	0.045% (inactive)
CC(=O)c1cc(NC(=O)c2ccccc2)c(=O)oc1/C=C/N(C)C	1.15% (inactive)
O=C(c1ccc(-c2ccccc2)cc1)C1CCCN(C(=O)c2cncs2)C1 (stereo not drawn)	373% (active)
COc1ccc(N2C(=O)/C(=C\c3ccco3)N=C2SCC(N)=O)cc1Cl	-0.407% (inactive)
COc1cc(C(=O)OCC(=O)NC23CC4CC(CC(C4)C2)C3)cc(OC)c1OC	0.746% (inactive)
COC(=O)c1cc2occc2n1Cc1nc(-c2ccccc2C)oc1C	1.43% (inactive)
COCCCNC(=S)N1CCCC(c2nc3cc(C)c(C)cc3[nH]2)C1 (stereo not drawn)	-0.694% (inactive)
CCCCn1nc(C(=O)Nc2cccc(C(=O)NC3CC3)c2)c2ccccc2c1=O	1.46% (inactive)
CCCC(NC(=O)c1ccco1)c1nc2ccccc2[nH]1 (stereo not drawn)	-0.136% (inactive)
CC(=O)N1N=C(c2ccncc2)OC1(Cc1ccccc1)Cc1ccccc1	-0.493% (inactive)
CN(C(=O)c1ccc(NC(=O)Cc2cccc(NC(=O)C3CCN(C(=O)c4ccccc4)CC3)c2)cc1)C1CC1	-0.0305% (inactive)
Oc1ccccc1C1=NN(c2ccccc2)C(c2ccccc2)C1 (stereo not drawn)	134% (active)
COc1ccc(OCC(O)CNC(=O)Nc2ccc(Cl)cc2)cc1 (stereo not drawn)	-1.02% (inactive)
COc1ccc2[nH]c(C(=O)N3CCN(C)CC3)c(C)c2c1	-0.899% (inactive)
O=C(O)c1cc2ccccc2c(=O)s1	-1.29% (inactive)
Cc1cccc(N2CCN(C(=O)CN(C)S(=O)(=O)c3ccc4c(c3)CCC(=O)N4)CC2)c1C	-1.62% (inactive)
CCCCOC(=O)c1ccc(N2C(=O)CC(N3CCN(C/C=C/c4ccccc4)CC3)C2=O)cc1 (stereo not drawn)	0.282% (inactive)
COc1ccc(C(=O)Nc2ccccc2C(=O)N/N=C/c2ccc(O)c(OC)c2)cc1	40.9% (active)

SMILES	growth rescue
CC/C(=N\NC(=O)c1ccccc1Cl)c1ccc(Br)s1	-0.619% (inactive)
O=[N+]([O-])c1ccc(N2CCN(S(=O)(=O)c3ccccc3)CC2)cc1N1CCc2ccccc2C1	-0.201% (inactive)
Cc1cccc(C)c1NC(=O)CCCSc1nnc(-c2ccco2)n1-c1ccccc1	0.934% (inactive)
O=C(Cn1c(NCCO)nc2ccccc21)c1ccc(Cl)cc1Cl	0.311% (inactive)
Cc1ccc(S(=O)(=O)N2CCOCC2)cc1NC(=O)COC(=O)c1cnccn1	0.734% (inactive)
Cc1ccc(NC(=O)NC(=O)N(C2CCCCC2)S(=O)(=O)c2ccccc2)cc1	-1.71% (inactive)
COc1cccc(CNC(=O)C2CCCN(S(=O)(=O)N3CC(C)CC(C)C3)C2)c1 (stereo not drawn)	0.206% (inactive)
COCCNc1nc(-n2nc(C)cc2C)nc2sc3c(c12)CCCC3	111% (active)
Cc1ccc(OCC(O)CN2CCN(CC(O)COc3ccc(C)cc3Cl)CC2)c(Cl)c1 (stereo not drawn)	65.8% (active)
Cc1cccc(OCC(O)CN2CCN(S(=O)(=O)c3ccc(C)cc3C)CC2)c1 (stereo not drawn)	0.709% (inactive)
CC(=O)Nc1ccccc1NC(=O)c1cc(C)cc(C)c1	51.5% (active)
COc1ccc(C(=O)NC(=S)NNC(=O)CCc2ccccc2)cc1	277% (active)
COC(=O)c1c(C)c(C)nc(N)c1C#N	0.0365% (inactive)
O=C1c2ccccc2C(=O)N1CCC#Cc1ccc2cc(C3(O)CCCCC3)oc(=O)c2c1	0.213% (inactive)
Cc1ccc(CNC(=O)CC2Sc3ccccc3NC2=O)cc1 (stereo not drawn)	0.304% (inactive)
COc1ccc(C(=O)Nc2sc(C)c(C)c2CN2CCOCC2)cc1	0.992% (inactive)
Cc1ccc(NC(=O)CN(C)C(=O)COC(=O)C(C)(C)Oc2ccc(Cl)cc2)cc1	-0.952% (inactive)
CCOC(=O)c1ccc(N2C(=O)CC(N3CC(C)OC(C)C3)C2=O)cc1 (stereo not drawn)	-0.556% (inactive)
CCCS(=O)(=O)N1CCN=C1SCc1cccc(F)c1	0.879% (inactive)
COc1cccc(Oc2ccc(N)cc2)c1	1.74% (inactive)

SMILES	growth rescue
COc1ccc(N)c(C)c1	-0.552% (inactive)
O=S(=O)(O)c1nc2ccccc2n1Cc1ccc(Cl)cc1Cl	46.4% (active)
O=C(NCCc1ccccc1)Oc1ccc(Cl)cc1	-0.082% (inactive)
CCN(/N=C/c1ccc(N(C)C)cc1)c1nc2ccccc2[nH]1	0.687% (inactive)
O=C1c2ccccc2C2=Nc3ccccc3SC(c3ccccc3F)C12 (stereo not drawn)	152% (active)
Cc1ccccc1Nc1c([N+](=O)[O-])ccc2nonc12	-0.179% (inactive)
NC(=O)Cn1nc([N+](=O)[O-])nc1Oc1ccc(Br)cc1	1.81% (inactive)
COc1cc(/C=C2\Oc3ccc(C#Cc4ccc(O)cc4)cc3C2=O)cc(OC)c1	-1.52% (inactive)
O=C(NNc1cc(Cl)ccc1Cl)c1cccnc1Cl	0.035% (inactive)
CCOC(=O)c1sc(NC(=O)c2sc(C)nc2C)nc1C	-1.17% (inactive)
C#CCOCCOCCOCCNc1nc(N2CCN(C(=O)[C@H](C(C)C)n3cc(CCO)nn3)CC2)nc(N2CCN(C(=O)[C@H](C(C)C)n3cc(CCO)nn3)CC2)n1	-2.28% (inactive)
CC(C)(C)c1ccc(Oc2ccc(N)cc2)cc1	346% (active)
O=S(=O)(NCCc1ccccc1)c1ccccc1	-1.03% (inactive)
CC(=O)c1c(C)[nH]c(C(=O)NCc2ccc(C)cc2)c1C	-0.188% (inactive)
COc1ccc(NC(=O)N2CCCC2C(=O)NCc2ccccc2Cl)cc1 (stereo not drawn)	-2.16% (inactive)
CCN(C(=O)C1CCCN(c2nc(-c3ccc(OC)cc3)no2)C1)c1ccc(OC)cc1 (stereo not drawn)	61.7% (active)
CCCCNC(=O)N(O)C1N(/N=C/c2ccc(N(C)C)cc2)C(=S)SC1(C)C (stereo not drawn)	-1.02% (inactive)
CCn1cnc2scc(-c3ccc(C)c(C)c3)c2c1=O	1.65% (inactive)
